According to PubChem BioAssay (Tox21):
Results filed as inconclusive are left out. Active and inactive are the calls of the source. Unless noted, calls come from the whole dose curve; as a rule, active = well fitted curve in the direction sought with a large enough effect in the repeat runs; inconclusive = weak or mixed curves; inactive = no such curve, though single readings can be large; an effect the other way counts as inactive or inconclusive.

Columns and labels:
[1] = qHTS assay to identify small molecule agonists of the peroxisome proliferator-activated receptor delta (PPARd) signaling pathway - cell viability counter screen (AID 743211); note: nearly all actives have a fitted effect of over 55% in size
Procedure, shortened: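 Following 5 h plating at 37 C and 5% CO2, PPARd UAS-bla HEK293H cells took up test compounds for 17 h. Viability was quantified by luminescence 30 min after CellTiter-Glo addition at room temperature.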

[2] = biological target: Peroxisome proliferator-activated receptor delta (Homo sapiens) (UniProt Q03181); assay: qHTS assay to identify small molecule agonists of the peroxisome proliferator-activated receptor delta (PPARd) signaling pathway (AID 743212; calls by dose curve;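 note: HEK293H cells with PPARd UAS beta-lactamase reporter GeneBLAzer system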)
Sequence of Peroxisome proliferator-activated receptor delta (Homo sapiens) (Q03181 whole entry, looked up): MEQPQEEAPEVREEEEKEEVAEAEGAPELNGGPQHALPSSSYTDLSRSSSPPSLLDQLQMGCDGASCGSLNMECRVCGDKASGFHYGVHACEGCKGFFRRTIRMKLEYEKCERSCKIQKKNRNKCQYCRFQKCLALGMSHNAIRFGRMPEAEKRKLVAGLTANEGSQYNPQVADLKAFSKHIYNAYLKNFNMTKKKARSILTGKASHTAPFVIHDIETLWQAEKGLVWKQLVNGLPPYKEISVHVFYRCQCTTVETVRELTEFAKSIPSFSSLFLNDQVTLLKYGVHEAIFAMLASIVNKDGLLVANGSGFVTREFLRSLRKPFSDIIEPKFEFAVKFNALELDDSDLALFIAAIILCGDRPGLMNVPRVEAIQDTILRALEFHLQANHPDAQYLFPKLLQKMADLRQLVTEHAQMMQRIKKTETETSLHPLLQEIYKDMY
Procedure, shortened: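 Beta-lactamase reporter readout: a ratiometric FRET signal from the LiveBLAzer substrate after 2 h at room temperature. Compound exposure at 37 °C in PPARδ-bla HEK293H cells driven by an upstream activator sequence.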

[3] = qHTS assay to identify small molecule antagonists of the peroxisome proliferator-activated receptor delta (PPARd) signaling pathway - cell viability counter screen (AID 743213); note: nearly all actives have a fitted effect of over 50% in size
Procedure, shortened: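 Same-well viability: cells pre-incubated 5 h, dosed with compound plus 300 nM L165041, kept 17 h at 37 C, FRET substrate 2 h RT, then CellTiter-Glo 30 min RT and luminescence.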

[4] = biological target: Peroxisome proliferator-activated receptor delta (Homo sapiens) (UniProt Q03181); assay: qHTS assay to identify small molecule antagonists of the peroxisome proliferator-activated receptor delta (PPARd) signaling pathway (AID 743215; active = well fitted inhibition curve with a large enough effect in the signal ratio in the repeat runs, not every such curve was filed as active; the % refers to the signal ratio;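 note: cells stimulated with agonist L165041 at 300 nM final during compound exposure; series mostly up to about 62 µM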)
Procedure, shortened: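 Here, a reporter line (HEK293H, beta-lactamase under a UAS) measures PPARd signaling. Compounds are tested against agonist L165041 at 300 nM final concentration over 17 h at 37 C, with fluorescence read after substrate.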

[5] = biological target: Bile acid receptor (Homo sapiens) (UniProt Q96RI1); assay: qHTS assay to identify small molecule antagonists of the farnesoid-X-receptor (FXR) signaling pathway (AID 743217; active = well fitted inhibition curve with a large enough effect in the signal ratio in the repeat runs, not every such curve was filed as active; the % refers to the signal ratio)
Sequence of Bile acid receptor (Homo sapiens) (Q96RI1 whole entry, looked up): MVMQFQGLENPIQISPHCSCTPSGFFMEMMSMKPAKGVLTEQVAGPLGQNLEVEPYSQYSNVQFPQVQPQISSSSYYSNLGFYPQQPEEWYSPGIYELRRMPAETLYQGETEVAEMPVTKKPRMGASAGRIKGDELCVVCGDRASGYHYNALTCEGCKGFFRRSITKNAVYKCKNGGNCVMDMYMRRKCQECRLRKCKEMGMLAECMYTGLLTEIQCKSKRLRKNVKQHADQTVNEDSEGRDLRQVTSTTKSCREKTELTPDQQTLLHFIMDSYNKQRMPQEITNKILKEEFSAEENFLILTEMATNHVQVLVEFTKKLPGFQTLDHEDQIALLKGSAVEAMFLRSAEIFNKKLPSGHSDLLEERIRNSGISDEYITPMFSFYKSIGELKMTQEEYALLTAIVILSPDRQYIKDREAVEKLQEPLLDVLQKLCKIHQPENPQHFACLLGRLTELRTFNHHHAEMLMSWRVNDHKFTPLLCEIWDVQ
Procedure, shortened: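 Test compounds are pin-transferred onto FXR-bla HEK 293T cells, then chenodeoxycholic acid is added at 50 uM final. After 16 h at 37 °C, LiveBLAzer B/G substrate is applied for 2 h at room temperature and fluorescence read.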

[6] = qHTS assay to identify small molecule antagonists of the farnesoid-X-receptor (FXR) signaling pathway - cell viability counter screen (AID 743221; active = well fitted cell-killing curve with a large enough effect in the repeat runs, not every such curve was filed as active; note: nearly all actives have a fitted effect of over 50% in size)
Procedure, shortened: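 Compound effects on cell number were measured as CellTiter-Glo luminescence in HEK 293T cells expressing FXR-UAS-bla, after 16 h at 37 C with 50 uM CDCA (final).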

[7] = biological target: Vitamin D3 receptor (Homo sapiens) (UniProt P11473); assay: qHTS assay to identify small molecule agonists of the vitamin D receptor (VDR) signaling pathway (AID 743222; calls by dose curve)
Sequence of Vitamin D3 receptor (Homo sapiens) (P11473 whole entry, looked up): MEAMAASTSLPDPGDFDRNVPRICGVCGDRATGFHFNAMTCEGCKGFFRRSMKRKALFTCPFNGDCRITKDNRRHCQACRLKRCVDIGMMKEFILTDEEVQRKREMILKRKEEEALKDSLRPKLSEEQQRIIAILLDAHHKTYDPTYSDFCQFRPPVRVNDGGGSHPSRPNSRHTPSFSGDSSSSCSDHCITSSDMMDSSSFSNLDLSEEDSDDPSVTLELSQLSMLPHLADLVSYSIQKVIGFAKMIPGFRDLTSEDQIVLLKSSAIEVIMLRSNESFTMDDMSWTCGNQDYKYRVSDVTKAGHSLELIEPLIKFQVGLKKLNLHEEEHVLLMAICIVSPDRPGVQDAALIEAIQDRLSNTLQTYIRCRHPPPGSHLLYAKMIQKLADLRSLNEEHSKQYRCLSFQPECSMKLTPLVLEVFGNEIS
Procedure, shortened: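 Tox21 cell reporter format: VDR-bla line, 16 h compound exposure in 5% CO2 at 37C, then fluorescence intensity after 2 h with LiveBLAzer B/G FRET substrate.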

[8] = biological target: Vitamin D3 receptor (Homo sapiens) (UniProt P11473); assay: qHTS assay to identify small molecule antagonists of the vitamin D receptor (VDR) signaling pathway (AID 743223; active = well fitted inhibition curve with a large enough effect in the signal ratio in the repeat runs, not every such curve was filed as active; the % refers to the signal ratio)
Procedure, shortened: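 Beta-lactamase activity in VDR-bla cells is measured by FRET substrate fluorescence (2 h, room temperature) after cells spend 16 h at 37C with test compound and 3 nM final 1alpha,25-dihydroxyvitamin D3.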

[9] = qHTS assay to identify small molecule agonists of the vitamin D receptor (VDR) signaling pathway - cell viability counter screen (AID 743224); note: series mostly up to about 63 µM; nearly all actives have a fitted effect of over 50% in size
Procedure, shortened: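 CellTiter-Glo viability readout on VDR-bla cells, measured after 16 h of compound treatment at 37C in the same wells.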

[10] = qHTS assay to identify small molecule antagonists of the vitamin D receptor (VDR) signaling pathway - cell viability counter screen (AID 743225); note: nearly all actives have a fitted effect of over 50% in size
Procedure, shortened: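 In this counter screen, VDR-bla HEK 293T cells receive test compound plus 3 nM final calcitriol for 16 h at 37C. Room-temperature steps of 2 h with the beta-lactamase substrate, then 30 min with CellTiter-Glo, precede the luminescence read.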

[11] = qHTS assay to identify small molecule agonists of the NFkB signaling pathway (AID 1159509; active = well fitted curve in the direction sought with a large enough effect in the signal ratio in the repeat runs, not every such curve was filed as active; the % refers to the signal ratio; note: series mostly up to about 61 µM)
Procedure, shortened: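 Agonist activity was read as beta-lactamase-driven FRET change (460 and 530 nm emission, 405 nm excitation) following 1.5 hr substrate loading at room temperature. Beforehand, ME-180 NFkB-bla reporter cells were treated with compounds for 5 hr at 37 C.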

[12] = qHTS assay to identify small molecule agonists of the NFkB signaling pathway - cell viability counter screen (AID 1159515; calls by dose curve; note: series mostly up to about 61 µM; nearly all actives have a fitted effect of over 55% in size)
Procedure, shortened: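 Tox21 library compounds were tested for cytotoxicity against NFkB-bla ME-180 cells during a 5 hr exposure at 37 C. CellTiter-Glo luminescence served as the viability read-out.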

[13] = qHTS assay to identify small molecule agonists of the endoplasmic reticulum stress response signaling pathway (AID 1159516; active = well fitted activation curve with a large enough effect in the signal ratio in the repeat runs, not every such curve was filed as active; the % refers to the signal ratio)
Procedure, shortened: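 Fluorescence at 460 and 530 nm (405 nm excitation) reports beta-lactamase from an ER stress response element in HeLa cells treated 5 hr at 37 C.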

[14] = qHTS assay to identify small molecule agonists of the endoplasmic reticulum stress response signaling pathway - cell viability counter screen (AID 1159517; calls by dose curve)
Procedure, shortened: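 ESRE-bla HeLa cells (1,500/well) were plated overnight at 37 C and exposed to compounds for 5 hr. After the 2 hr beta-lactamase substrate read, CellTiter-Glo went into the same wells, and luminescence was read after 30 min at room temperature.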

[15] = qHTS assay to identify small molecule antagonists of the retinoid-related orphan receptor gamma (ROR-gamma) signaling pathway - cell viability counter screen (AID 1159520); note: nearly all actives have a fitted effect of over 50% in size
Procedure, shortened: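 Cytotoxicity was read from cellular ATP (CellTiter-Glo luminescence) after 16 hr at 37 C with 1 uM doxycycline induction. The inducer was added 2 hr after compound transfer to Tet-on ROR gamma CHO cells.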

[16] = biological target: Nuclear receptor ROR-gamma (Homo sapiens) (UniProt P51449); assay: qHTS assay to identify small molecule antagonists of the retinoid-related orphan receptor gamma (ROR-gamma) signaling pathway (AID 1159521)
Procedure, shortened: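 Screening format: cell-based luciferase reporter in CHO cells with doxycycline-inducible RORγ. Compound pre-exposure lasts 2 h, doxycycline is 1 uM final, induction runs 16 h at 37 C, and ONE-Glo luminescence is read.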

[17] = qHTS assay to identify small molecule agonists of the AP-1 signaling pathway - cell viability counter screen (AID 1159525; calls by dose curve; note: nearly all actives have a fitted effect of over 55% in size)
Procedure, shortened: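 Intracellular ATP by Cell Titer Glo luminescence (30 min, RT) in the same ME-180 AP-1-bla wells after the 5 h compound exposure at 37 °C. Normalised to tetra n-octyl ammonium bromide and DMSO controls.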

[18] = qHTS assay to identify small molecule agonists of the AP-1 signaling pathway (AID 1159526; calls by dose curve)
[19] = qHTS assay to identify small molecule agonists of the farnesoid-X-receptor (FXR) signaling pathway - cell viability counter screen (AID 743218); note: nearly all actives have a fitted effect of over 45% in size
Procedure, shortened: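 Quantitative HTS counter screen measuring ATP-based viability via CellTiter-Glo luminescence in HEK 293T cells carrying a UAS-driven beta-lactamase reporter, after 16 h compound exposure at 37 C.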

[20] = biological target: Bile acid receptor (Homo sapiens) (UniProt Q96RI1); assay: qHTS assay to identify small molecule agonists of the farnesoid-X-receptor (FXR) signaling pathway (AID 743220; active = well fitted activation curve with a large enough effect in the signal ratio in the repeat runs, not every such curve was filed as active; the % refers to the signal ratio)
Procedure, shortened: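 FXR-UAS-bla HEK 293T cells carrying a UAS-driven beta-lactamase reporter were plated for 5 h at 37C/5% CO2, then exposed to DMSO-dissolved Tox21 10K compounds for 16 h at 37C. A LiveBLAzer B/G FRET substrate was loaded for 2 h at room temperature before fluorescence reading.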

Measured: Potency

NC(=O)CCCCC1CCSS1 (stereo unspecified)
inactive: [1] | [2] | [3] | [4] | [5] | [6] | [7] | [8] | [9] | [10] | [11] | [12] | [13] | [14] | [15] | [16] | [17] | [18]

COc1cc(O)cc(O)c1
inactive: [1] | [2] | [3] | [4] | [5] | [19] | [6] | [7] | [8] | [9] | [10] | [11] | [12] | [13] | [14] | [15] | [16] | [17] | [18]

COc1cccc(OC)c1
inactive: [1] | [2] | [3] | [4] | [5] | [19] | [6] | [7] | [8] | [9] | [10] | [11] | [12] | [13] | [14] | [15] | [16] | [17] | [18]

c1ccc2cnncc2c1
inactive: [1] | [2] | [3] | [4] | [19] | [6] | [7] | [9] | [11] | [12] | [13] | [14] | [15] | [16] | [17] | [18]

O=C(O)c1ccccc1S
inactive: [1] | [2] | [3] | [4] | [5] | [19] | [6] | [7] | [9] | [10] | [11] | [12] | [13] | [14] | [15] | [16] | [17] | [18]

O=C(O)c1cccc(C(=O)O)n1
inactive: [1] | [2] | [3] | [4] | [5] | [20] | [7] | [9] | [10] | [11] | [12] | [13] | [14] | [15] | [16] | [17] | [18]

Fc1ccccc1-c1ccccc1
inactive: [1] | [2] | [3] | [4] | [19] | [6] | [7] | [8] | [9] | [10] | [11] | [12] | [13] | [14] | [15] | [16] | [17] | [18]

O=C1CC2(CCCC2)CC(=O)N1
inactive: [1] | [2] | [3] | [4] | [5] | [19] | [20] | [6] | [7] | [8] | [9] | [10] | [11] | [12] | [13] | [14] | [15] | [16] | [17] | [18]

CN(C)CCn1nnnc1SCC1=C(C(=O)O)N2C(=O)[C@@H](NC(=O)Cc3csc(N)n3)[C@H]2SC1
inactive: [1] | [2] | [3] | [4] | [5] | [19] | [20] | [6] | [7] | [8] | [9] | [10] | [11] | [12] | [13] | [14] | [15] | [16] | [17] | [18]

CCCCNc1ccccc1
inactive: [1] | [2] | [3] | [4] | [5] | [19] | [20] | [6] | [7] | [8] | [9] | [10] | [11] | [12] | [13] | [14] | [15] | [16] | [17] | [18]

COc1cc(CCC(C)=O)ccc1O
inactive: [1] | [2] | [3] | [4] | [5] | [19] | [20] | [6] | [7] | [8] | [9] | [10] | [11] | [12] | [13] | [14] | [15] | [16] | [17] | [18]

O=[N+]([O-])c1ccc(CCO)cc1
inactive: [1] | [2] | [3] | [4] | [5] | [19] | [6] | [7] | [8] | [9] | [10] | [11] | [12] | [13] | [14] | [15] | [16] | [17] | [18]

CCCCCCOC(=O)c1ccccc1O
inactive: [1] | [2] | [3] | [4] | [5] | [20] | [7] | [8] | [9] | [10] | [11] | [12] | [13] | [14] | [15] | [16] | [17] | [18]

CSc1ccc(C=O)cc1
inactive: [1] | [2] | [3] | [4] | [19] | [6] | [7] | [8] | [10] | [11] | [12] | [13] | [14] | [15] | [16] | [17] | [18]

Cc1ncc(CSSCc2cnc(C)c(O)c2CO)c(CO)c1O
inactive: [1] | [2] | [3] | [4] | [5] | [19] | [6] | [7] | [8] | [9] | [10] | [11] | [12] | [13] | [14] | [15] | [16] | [17] | [18]

C[N+](C)(C)CC[N+]1(C)Cc2c(Cl)c(Cl)c(Cl)c(Cl)c2C1
inactive: [1] | [2] | [3] | [4] | [19] | [6] | [7] | [8] | [9] | [10] | [11] | [12] | [13] | [14] | [15] | [16] | [17] | [18]
